Assay in all cases: NCI-60 one-dose screen, 48 h (100 = growth as untreated, 0 = no growth, -100 = all killed)
Details in all cases: 10 µM unless noted

For assay [1], the system named is T-47D breast.
Assay [2] concerns BT-549 breast.
For assay [3], the system named is MDA-MB-435 melanoma.
Assay [4] has as its system SW-620 colon.
The subject of assay [5] is MCF7 breast.
The subject of assay [6] is KM12 colon.
Assay [7] concerns HCC-2998 colon.
Assay [8] has as its system HCT-116 colon.

This is part of a sample that, as a whole, favours compounds with a hit. Of some 83,000 tested, about 20% had one in any assay.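 Cell lines were cultured in 96-well plates, exposed to a single compound concentration, and assessed for percent growth 48 hours later.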 A number with no mark means an inactive call. Activity calls are given as the source filed them. How the source made its calls: active means growth percent below 10; inactive means the rest.

Regarding `Cc1ccc(-n2nnc(C3=NCCc4c3[nH]c3ccc(Cl)cc43)c2C)cc1`, the growth in assay [1] was 35.7%; in assay [2], 85.3%; in assay [3], 78%; in assay [4], 64.8%; in assay [5] it was 77.8%; in assay [6], 57.3%.
As to `Nc1nc(I)c2ncn(C3OC(CO)C(O)C3O)c2n1` (stereo not drawn), the growth in assay [1] was 94.9%; in assay [2], 69.7%; in assay [3] it was 91.6%; in assay [4], 114%; in assay [5], 96.6%; in assay [7], 103%. Further, the growth in assay [6] is 115%.
For the compound `NC(N)=N/N=C(/c1ccccc1)c1ccc(N)cc1`, the growth in assay [1] is 107%; in assay [2] it was 72.7%; in assay [3], 91.2%; in assay [4], 111%; in assay [8], 115%; in assay [7] it was 103%. Besides, in assay [6], the growth is 112%.
Turning to `COc1cc(C(=O)/C=C/c2c(-c3ccc(F)cc3)nc3ncccn23)cc(OC)c1OC`, the growth is 59.8% in assay [1]; 32.5% in assay [2]; 11.9% in assay [3]; 32.2% in assay [4]; 17.7% in assay [8]; 44.1% in assay [7]. For the same compound, in assay [6], the growth is 22.3%.
Take `CNC(=O)c1cc(Oc2ccc3nc(Nc4cc(Cl)cc(Cl)c4)ccc3c2)ccn1`: the growth in assay [1] is 55.6%; in assay [2] it was 58.9%; in assay [3], 12.8%; in assay [4], 45.6%; in assay [8], 49%; in assay [7] it was 74.5%. The growth in assay [6] was 30.2%.
In the case of `O=c1oc2ccc(Cl)cc2cc1-c1cs/c(=N/N=C\c2ccc(Cl)cc2)n1/N=C/c1ccc(Cl)cc1`, the growth in assay [1] was 87.5%; in assay [2], 109%; in assay [3], 103%; in assay [4], 104%; in assay [5], 95.7%; in assay [7] it was 103%. Further, in assay [6], the growth is 107%.
Consider `Cc1ccccc1NC(=O)CN(C)C`, for which the growth is 95.6% in assay [1]; 106% in assay [2]; 108% in assay [3]; 108% in assay [4]; 97.4% in assay [5]; 116% in assay [7]. Also, the growth in assay [6] was 107%.
Turning to `CCCCN(Cc1ccc(C(=O)NO)cc1)C(=O)Nc1ccc(OCCCCCCCCCn2cc(CCCCC(=O)N[C@H](C(=O)N3C[C@H](O)C[C@H]3C(=O)NCc3ccc(-c4scnc4C)cc3)C(C)(C)C)nn2)cc1`, the growth in assay [1] was 32.2%; in assay [2] it was 42.2%; in assay [3] it was 34.8%; in assay [4] it was 30.7%; in assay [5], 8.44% (active); in assay [7] it was 57.2%. For the same compound, the growth in assay [6] is 22.1%.
Turning to `C=C(C)C1CCC(=C)C2CCC3(C)OC12/C=C(/COC(C)=O)CCC3O` (stereo not drawn), the growth in assay [1] was 112%; in assay [2], 78.6%; in assay [3], 98.7%; in assay [4], 106%; in assay [8], 103%; in assay [7] it was 106%. Besides, the growth in assay [6] was 117%.
For the compound `O=C1NC(=S)S/C1=C\N1N=C(c2ccc(Cl)cc2)CC1c1ccc(F)cc1` (stereo not drawn), the growth is 72.2% in assay [1]; 100% in assay [2]; 97.2% in assay [3]; 92.1% in assay [4]; 71.9% in assay [5]; 100% in assay [7]. Moreover, in assay [6], the growth was 87.4%.
Consider `COc1ccc(C2CC(c3ccccc3)=NN2c2nc(C)c(C(C)=O)s2)cc1` (stereo not drawn), for which the growth was 99.7% in assay [1]; 110% in assay [2]; 103% in assay [3]; 96.1% in assay [4]; 94.7% in assay [5]; 102% in assay [6].
For the compound `O=C(/C=C/C12c3ccccc3C(c3ccccc31)C1C(=O)NC(=O)C12)c1ccc(Cl)cc1` (stereo not drawn), the growth was 39.9% in assay [1]; 9.59% (active) in assay [2]; -19.4% (active) in assay [3]; -3.94% (active) in assay [4]; 10.6% in assay [5]; -67% (active) in assay [7]. In assay [6], the growth is -36.6% (active).
As to `O=C1CC(c2ccc3c(c2)OCO3)Nc2cc3c(cc21)OCO3` (stereo not drawn), the growth in assay [1] is 59.5%; in assay [2], 32.7%; in assay [3], -34.6% (active); in assay [4] it was 25.1%; in assay [5] it was 13.9%; in assay [6], 15.2%.
Take `CCOC(=O)c1ccc(NC(=O)CCCN(CC)CC)cc1`: the growth in assay [1] is 92.6%; in assay [2], 83.1%; in assay [3] it was 108%; in assay [4], 110%; in assay [8], 87.3%; in assay [7], 102%. For the same compound, the growth in assay [6] was 104%.
For the compound `COc1cc(/C=C/C(=O)c2cccc(-n3cc(-c4ccccc4)[nH]c3=O)c2)cc(OC)c1OC`, the growth in assay [1] is -6.56% (active); in assay [2], -13.1% (active); in assay [3], -3.32% (active); in assay [4] it was -29% (active); in assay [8] it was -90.3% (active); in assay [7], -81.4% (active). Also, the growth in assay [6] is -53.6% (active).
For the compound `N=C(N)c1ccc(-c2ccc(-c3ccc(Cl)c(Cl)c3)o2)nc1`, the growth in assay [1] was 85.9%; in assay [2] it was 94.9%; in assay [3], -52.1% (active); in assay [4], -69.8% (active); in assay [8], -57.8% (active); in assay [7] it was 77.8%. In assay [6], the growth is -15% (active).
Regarding `CCCCCCNCc1cc(C(C)(C)C)cc(CNCCCCCC)c1O`, the growth was -41.6% (active) in assay [1]; -81% (active) in assay [2]; -82.8% (active) in assay [3]; -69.6% (active) in assay [4]; -90.8% (active) in assay [8]; -85.2% (active) in assay [7]. In addition, the growth in assay [6] is -83% (active).
Consider `COc1cccc(-c2cnco2)c1OCc1c(C)c(COc2c(OC)cccc2-c2cnco2)c(C)c(COc2c(OC)cccc2-c2cnco2)c1C`, for which the growth is 33.5% in assay [1]; 39.2% in assay [2]; 54.9% in assay [3]; 75% in assay [4]; 65.5% in assay [5]; 99.3% in assay [7]. Moreover, in assay [6], the growth was 64.9%.
